CYP2C19 activ: increases human CYP2C19 enzyme activity; activation factor at 5 µM; 96,000 tested, under 10 active; recombinant CYP2C19, luciferin-H EGE luminescence; stronger effect = higher value; 0 = fully inhibited enzyme, 1 = untreated enzyme; AID 1025;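 active = activation factor of at least 2 at 5 µM in the primary screen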;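 note: 0 = wells with 2.5 mM tranylcypromine and 1 = vehicle-only wells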
CYP2C9 act: increases human cytochrome P450 2C9 activity; recombinant CYP2C9, luciferin-H conversion, luminescence; stronger effect = higher value; factor 1 = untreated enzyme, 0 = blocked; activation factor at 5 µM; actives 1.4% (n = 96,000);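 active = activation factor of 2 or more for CYP2C9 at a 5 µM dose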;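 note: 0 = sulfaphenazole-blocked wells and 1 = vehicle-only wells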
Target sequence (P11712 whole entry, looked up): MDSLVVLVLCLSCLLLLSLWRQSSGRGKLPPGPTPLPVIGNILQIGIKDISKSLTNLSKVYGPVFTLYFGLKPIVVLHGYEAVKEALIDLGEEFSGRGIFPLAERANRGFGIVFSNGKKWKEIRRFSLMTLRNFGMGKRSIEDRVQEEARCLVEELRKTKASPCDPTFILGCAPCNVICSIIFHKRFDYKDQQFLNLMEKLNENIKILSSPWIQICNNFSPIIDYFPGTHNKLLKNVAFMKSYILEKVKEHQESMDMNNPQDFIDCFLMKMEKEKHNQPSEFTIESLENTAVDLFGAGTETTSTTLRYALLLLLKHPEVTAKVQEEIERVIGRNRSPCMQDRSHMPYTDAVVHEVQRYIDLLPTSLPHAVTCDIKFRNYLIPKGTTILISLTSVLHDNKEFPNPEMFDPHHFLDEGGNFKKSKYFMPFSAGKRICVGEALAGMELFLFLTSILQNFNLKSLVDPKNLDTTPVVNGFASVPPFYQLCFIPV
CYP2C19 inhib: inhibitors of human CYP2C19; P33261; CYP2C19 Supersomes, luciferin-H EGE luminescence, 30 min; inhibition, % at 5 µM; actives 21% (n = 96,000); AID 778;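 active = CYP2C19 inhibition above a set limit at 5 µM in the primary screen, cut at about 50% in these data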;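 note: plate controls were negative control wells for no effect and 2.5 mM tranylcypromine positive control for full effect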
EphB4 antag: antagonists of human EphB4-ephrin-B2 interaction. P54760. EphB4 LBD / TNYL-RAW-Alexa532 peptide, fluorescence polarization. inhibition, % at 7 µM. actives 0.15% (n = 97,000). AID 720;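 active = inhibition above the screen-wide mean inhibition plus 3 SD, cut at about 15% in these data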;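 note: 0% = DMSO wells and 100% = excess unlabeled TNYL-RAW peptide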
CYP2C9 inhib: inhibitors of human CYP2C9. P11712. CYP2C9 Supersomes, luciferin-H conversion, luminescence. inhibition, % at 5 µM. actives 20% (n = 96,000);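 active = blocking of liver enzyme CYP2C9 beyond about 50% at 5 µM, limit read from the data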
* marks the source's active call; other numbers are inactive results; . = no result shown. Sampled rows, rich in hits. Any-hit rate of the full collection: about 27%.

SMILES | CYP2C19 activ | CYP2C9 act | CYP2C19 inhib | EphB4 antag | CYP2C9 inhib
O=C1CC(SCc2nc3ccccc3[nH]2)C(=O)N1c1cccc(F)c1 (stereo not given) | 0.2 | 0.3 | 81* | 6 | 71*
O=C(NCC(=O)N(Cc1cccs1)C(C(=O)NC1CCCC1)c1ccco1)c1cccs1 (stereo not given) | 0.1 | 0.1 | 87* | -12 | 89*
Cc1cccc2c1N(C(=O)c1ccco1)C(C)(C)c1ssc(=S)c1-2 | 0.9 | 0.8 | 10 | -3 | 21
O=C(Nc1cccc(C(=O)N2CCCCCC2)c1)c1ccco1 | 1 | 1.1 | -4 | -6 | -14
COc1cccc(-n2c(SCC(N)=O)nnc2-c2ccncc2)c1 | 0.7 | 1 | 26 | -1 | -4
COc1ccc2c3c(cccc13)N(C)N=C2C | 0.3 | 0.4 | 74* | 1 | 63*
CCc1ccccc1N1C(=O)C2CC(C)=C(C)CC2C1=O (stereo not given) | 0.5 | 0.5 | 48 | -1 | 51*
O=C(c1ccccc1)c1cncc(Br)c1 | 0.9 | 0.9 | 11 | 2 | 7
COc1ccc(CCN2C(=O)c3[nH]nc(-c4ccccc4O)c3C2c2cccc(Cl)c2)cc1 (stereo not given) | 0.7 | 0.4 | 35 | -2 | 62*
O=c1c2ccccc2nc(-c2ccccc2)n1CCN1CCOCC1 | 0.7 | 0.9 | 26 | 2 | 12
Cc1cc(Br)ccc1SCC(=O)OCC(=O)N1CCN(C(=O)c2ccco2)CC1 | 0.3 | 0.4 | 66* | 6 | 61*
CNc1nc(Sc2ccccc2)cc(C(F)(F)F)n1 | 0.7 | 0.9 | 26 | -19 | 10
COc1ccc(NC(=O)C(C)N(c2ccc(C)cc2)S(C)(=O)=O)c(OC)c1 (stereo not given) | 0.1 | 0.5 | 90* | -2 | 52*
CN(Cc1nc(-c2ccncc2)no1)S(=O)(=O)c1ccc(Cl)cc1 | 0 | 0.1 | 96* | -2 | 93*
N#C/C(=N\Nc1cccc(Cl)c1)C(=O)c1ccccc1 | 0.7 | 0.4 | 32 | 2 | 63*
Cc1ccc(C)c(Cn2c(C(=O)OC(C)C)cc3c2ccn3C)c1 | 0.4 | 0.7 | 55* | 5 | 35
O=C(O)Cn1c(SCc2cccc3ccccc23)nc2ccccc21 | 1 | 0.6 | 1 | -7 | 36
COc1ccc(OC)c(S(=O)(=O)Nc2cccnc2)c1 | 0.7 | 1 | 26 | 5 | 1
CCOc1ccccc1N(CC(=O)Nc1cc(OC)ccc1OC)S(C)(=O)=O | 0 | 0.2 | 96* | -7 | 84*
COc1cc(-c2nnc(COC(=O)C3c4ccccc4Oc4ccccc43)o2)cc(OC)c1OC | 0.8 | 0.5 | 24 | 9 | 49
CCCCNC(=O)c1nnn(-c2ccccc2)c1N | . | . | . | 1 | .
CCCc1nnc(SCC(=O)Nc2ccc(OC)cc2)n1N | 1.1 | 1.2 | -10 | -1 | -21
O=C(NCC1CCCO1)c1cc(-c2ccccc2)on1 (stereo not given) | 1 | 2.6* | -4 | 7 | -156
Clc1ccccc1OCCn1ccnc1 | 0.3 | 0.3 | 66* | 0 | 74*
COc1cccc(C2C(C(=O)NCc3ccccc3)=C(C)Nc3ncnn32)c1 (stereo not given) | 1 | 1 | 0 | . | 2
SMILES | CYP2C19 activ | CYP2C9 act | CYP2C19 inhib | EphB4 antag | CYP2C9 inhib
COc1ccc(N2CCN(c3nc(NCCO)nc(N4CCOCC4)n3)CC2)cc1 | 0.4 | 0.2 | 59* | 3 | 80*
CCOC(=O)c1c(C)oc2cc(Br)c(O)c(Br)c12 | 1 | 0.3 | -2 | . | 67*
N#CC1(c2ccccc2)CCCN1C(=O)c1ccc(Br)cc1 (stereo not given) | 0.4 | 0.4 | 64* | 2 | 60*
CSc1ccc(C2C3(C#N)C(N)=NC4(OCCO4)C23C#N)cc1 (stereo not given) | 0.8 | 1 | 20 | 8 | 3
O=C(CSc1nnc(-c2ccncc2)n1Cc1ccco1)c1ccc(Cl)cc1 | 0.1 | 0.1 | 95* | -3 | 92*
Cc1ccc(OCCCn2cc(C#N)c3ccccc32)cc1 | . | . | . | 2 | .
CC(C)C1Nc2ccc(S(N)(=O)=O)cc2C2C=CCC21 (stereo not given) | 0.3 | 0.7 | 69* | -4 | 25
CCOC(=O)c1sc(NC(=O)c2ccc(S(=O)(=O)N(C)C)cc2)nc1C | 1 | 1.2 | 2 | -1 | -15
CCn1c2ccccc2c2cc(/C=N/NC(=O)c3ccccc3)ccc21 | 0.3 | 0.9 | 73* | -8 | 8
CCN(CC)S(=O)(=O)c1cccc(C(=O)NC(C(=O)Nc2nnc(C3CC3)s2)C(C)C)c1 (stereo not given) | 0.5 | 0.5 | 47 | . | 48
O=C(Nc1sc2c(c1C(=O)NC1CC1)CCCCCC2)c1ccco1 | 0.9 | 0.7 | 10 | -3 | 33
C=CCNC(=O)c1c(-c2c(F)cccc2Cl)noc1C | 1 | 1 | 4 | -8 | 2
CC(=O)Nc1cccc(Cn2cccn2)c1 | 0.9 | 0.9 | 10 | 0 | 9
CCn1cc(C(=O)NCC2CCCO2)c(=O)c2cc(S(=O)(=O)N(C)C)ccc21 (stereo not given) | . | . | . | 6 | .
COc1ccc(C(N)=O)cc1NC(=O)CC(O)(C(F)(F)F)C(F)(F)F | 1.1 | 0.8 | -8 | -2 | 15
CCN(CC)S(=O)(=O)c1ccc(O)c(C(=O)OCC(=O)N(C)Cc2ccccc2)c1 | 0.7 | 0.2 | 31 | -5 | 75*
COc1ccc(Cl)cc1NC(=O)CSc1nncn1-c1cccnc1 | 0.1 | 0.7 | 94* | 2 | 34
CCn1cc(/C=N/N=C2\CCC3C4CCc5cc(O)ccc5C4CC[C@]23C)c(C)n1 (stereo not given in full) | 0.6 | 0.3 | 38 | -1 | 68*
COc1ccc(C2=NCC(CSc3nccc(=O)[nH]3)S2)cc1 (stereo not given) | . | . | . | -8 | .
O=C(NC1CCN(C(=O)N2CCOCC2)CC1)c1ccccc1 | 1 | 1 | 4 | 2 | 5
O=c1[nH]c(NCCO)nc2c1C1(CCCC1)Cc1ccccc1-2 | 0.9 | 0.7 | 7 | -5 | 26
Cc1ccc(N(C(=O)c2sc(C)nc2C)C(C(=O)NCc2ccco2)c2ccccc2)cc1 (stereo not given) | 0.8 | 0.9 | 16 | -9 | 10
CCC(=O)Oc1ccc(C/C(=N\O)c2ccc(O)cc2O)o1 | 0 | 0 | 96* | 5 | 96*
Cc1ccc2nc3c(cc2c1)CN(Cc1ccco1)C(=NCC1CCCO1)S3 (stereo not given) | 0.5 | 0.2 | 52* | 5 | 79*
COC(=O)c1ccc(CSc2nc(N3CCOCC3)c3c(c2C#N)CC(C)(C)OC3)o1 | 0.3 | 0 | 69* | 5 | 98*
COc1ccc(CCNC(=O)CSc2nc3cc(Cl)ccc3o2)cc1OC | 0.8 | 0.3 | 25 | 3 | 66*
CC1=CC(=O)C=C(C)C1=NOC(=O)c1cccc([N+](=O)[O-])c1 | 1 | 1.3 | 3 | -1 | -30
CN1C=CC=C/C1=C1\SC(=S)N(C2CCCCC2)C1=O | 0.4 | 0.7 | 58* | 7 | 26
COc1ccc(CCNc2nc(-c3sc(C)nc3C)cs2)cc1OC | 0.7 | 0.8 | 27 | 4 | 22
